Where “and” joins values, the source holds several entries; their conditions need not be identical. Equal entries are not always repeated. Screen size: about 5,500 compounds; about 2,000 (36%) were called active. About 18% were inconclusive and are not listed. Cut-off read from the data, not from the text of the source: active = normalized growth mostly below about 0.91 (no sharp cut-off); inconclusive = no clear call, values can overlap the other calls; inactive = mostly above about 0.92. The list shows a part of the results.
Assay: chemical genetic growth profiling, strain panel (AID 1159580);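 note: tested at 20 µM; growth read once vehicle control cultures reached saturation at 30 °C; 1 = growth at the plate median or of vehicle wells; lower values mean less growth of the strain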
Conditions: S. cerevisiae deletion strains, growth OD

Measured: normalized growth

CC1(C)C2CC(=O)O[C@@]3(C)C4=CC(=O)O[C@@H](c5ccoc5)[C@]4(C)CCC3[C@@]2(C)C=C[C@H]1O (stereo partly drawn)
inactive: locus YAL013W, strain DEP1, hits give low values 0.997 | locus YAL021C, strain ccr4, hits give low values 0.993 | locus YAL026C, strain drs2, hits give low values 0.98 | locus YAL030W, strain snc1, hits give low values 0.978 | locus YBL061C, strain skt5, hits give low values 0.986 | locus YBR009C, strain hhf1, hits give low values 0.991 | locus YBR021W, strain FUR4, hits give low values 1.01 | locus YBR023C, strain chs3, hits give low values 0.97 | locus YBR171W, strain sec66, hits give low values 0.966 | locus YBR229C, strain ROT2, hits give low values 1.01 | locus YBR231C, strain swc5, hits give low values 0.985 | locus YBR279W, strain paf1, hits give low values 0.985 | locus YCL011C, strain gbp2, hits give low values 0.967 | locus YCL016C, strain dcc1, hits give low values 1.01 | locus YCL029C, strain bik1, hits give low values 0.989 | locus YCL061C, strain MRC1, hits give low values 0.999 | locus YCL069W, strain vba3, hits give low values 0.971 | locus YCR088W, strain abp1, hits give low values 0.974 | locus YDL005C, strain med2, hits give low values 0.975 | locus YDL035C, strain GPR1, hits give low values 1.03 | locus YDL040C, strain nat1, hits give low values 0.974 | locus YDL074C, strain BRE1, hits give low values 1.01 | locus YDL101C, strain DUN1, hits give low values 0.999 | locus YDL134C, strain PPH21, hits give low values 1.01 | locus YDL185W, strain tfp1, hits give low values 0.999 | locus YDL192W, strain arf1, hits give low values 0.988 | locus YDR001C, strain nth1, hits give low values 0.99 | locus YDR069C, strain doa4, hits give low values 0.98 | locus YDR101C, strain arx1, hits give low values 1 | locus YDR137W, strain rgp1, hits give low values 1.01 | locus YDR159W, strain sac3, hits give low values 0.953 | locus YDR162C, strain NBP2, hits give low values 0.998 | locus YDR195W, strain ref2 0.961 | locus YDR297W, strain sur2, hits give low values 0.983 | locus YDR318W, strain mcm21, hits give low values 0.989 | locus YDR334W, strain swr1, hits give low values 0.981 | locus YDR335W, strain msn5, hits give low values 0.979 | locus YDR388W, hits give low values 0.99 | locus YDR392W, strain spt3, hits give low values 0.984 | locus YDR502C, strain sam2, hits give low values 0.998 | locus YEL003W, strain gim4, hits give low values 0.978 | locus YEL037C, strain rad23, hits give low values 0.984 | locus YEL061C, strain CIN8 (second series), hits give low values 0.972 | locus YER015W, strain faa2, hits give low values 0.975 | locus YER016W, strain bim1, hits give low values 0.988 | locus YER110C, hits give low values 0.983 | locus YER111C, strain swi4, hits give low values 0.975 | locus YER155C, strain BEM2 (second series), hits give low values 1 | locus YER155C, strain BEM2, hits give low values 1.01 | locus YER167W, strain BCK2, hits give low values 1.02 | locus YFR010W, strain ubp6, hits give low values 0.971 | locus YGL078C, strain dbp3, hits give low values 0.982 | locus YGL086W, strain mad1, hits give low values 0.988 | locus YGL167C, strain pmr1, hits give low values 0.989 | locus YGL173C, strain kem1, hits give low values 0.98 | locus YGL227W, strain vid30, hits give low values 0.98 | locus YGL240W, strain doc1, hits give low values 0.968 | locus YGL248W, strain PDE1, hits give low values 1 | locus YGL253W, strain hxk2, hits give low values 0.948 | locus YGR078C, strain PAC10, hits give low values 1 | locus YGR135W, strain pre9, hits give low values 0.969 | locus YGR252W, strain gcn5, hits give low values 0.97 | locus YHR013C, strain ard1, hits give low values 0.973 | locus YHR027C, strain rpn1, hits give low values 0.983 | locus YHR030C, strain SLT2, hits give low values 1.01 and 0.99 | locus YHR079C, strain IRE1 (second series), hits give low values 0.988 | locus YHR079C, strain IRE1, hits give low values 0.987 | locus YHR094C, strain hxt1, hits give low values 0.987 | locus YHR129C, strain ARP1, hits give low values 1.01 | locus YHR142W, strain chs7, hits give low values 0.964 | locus YHR200W, strain rpn10, hits give low values 0.989 | locus YIL066C, strain RNR3, hits give low values 1.02 | locus YIL073C, strain SPO22, hits give low values 0.988 | locus YIL125W, strain kgd1, hits give low values 0.991 | locus YIR030C, strain dcg1, hits give low values 0.975 | locus YJL092W, strain hpr5, hits give low values 0.971 | locus YJL095W, strain BCK1 (second series), hits give low values 0.982 | locus YJL095W, strain BCK1, hits give low values 0.986 and 0.978 | locus YJL115W, strain asf1, hits give low values 0.987 | locus YJL129C, strain trk1, hits give low values 0.956 | locus YJL134W, strain LCB3, hits give low values 1.01 | locus YJL154C, strain vps35, hits give low values 0.99 | locus YJL164C, strain tpk1, hits give low values 1.01 | locus YJL166W, strain qcr8, hits give low values 0.98 | locus YJL168C, strain set2, hits give low values 0.98 | locus YJL187C, strain SWE1 (second series), hits give low values 0.997 | locus YJL187C, strain SWE1, hits give low values 0.983 | locus YJR043C, strain POL32, hits give low values 1.03 | locus YJR066W, strain TOR1, hits give low values 0.946 | locus YKL009W, strain mrt4, hits give low values 0.985 | locus YKL068W, hits give low values 1 | locus YKL085W, strain MDH1 (second series), hits give low values 0.993 | locus YKL085W, strain MDH1, hits give low values 0.993 | locus YKL160W, strain elf1, hits give low values 1.02 | locus YKR001C, strain vps1, hits give low values 0.997 | locus YKR026C, strain gcn3, hits give low values 0.977 | locus YKR091W, strain srl3, hits give low values 0.983 | locus YLL001W, strain dnm1, hits give low values 1 | locus YLL026W, hits give low values 0.971 | locus YLL041C, strain sdh2, hits give low values 0.976 | locus YLR027C, strain aat2, hits give low values 0.968 | locus YLR039C, strain RIC1, hits give low values 0.952 | locus YLR058C, strain SHM2, hits give low values 1.01 | locus YLR102C, strain apc9, hits give low values 0.982 | locus YLR113W, strain HOG1, hits give low values 0.969 | locus YLR221C, strain rsa3, hits give low values 0.975 | locus YLR258W, strain gsy2, hits give low values 0.98 | locus YLR262C, strain YPT6 (second series), hits give low values 1.01 | locus YLR268W, strain sec22, hits give low values 1.01 | locus YLR320W, strain mms22, hits give low values 0.993 | locus YLR330W, strain CHS5, hits give low values 1.01 | locus YLR342W, strain FKS1, hits give low values 0.977 | locus YLR357W, strain rsc2, hits give low values 1 | locus YLR370C, strain arc18, hits give low values 0.958 | locus YLR371W, strain rom2, hits give low values 0.992 | locus YLR384C, strain iki3, hits give low values 0.986 | locus YLR418C, strain cdc73, hits give low values 0.955 | locus YML016C, strain PPZ1, hits give low values 1.01 | locus YML032C, strain rad52, hits give low values 1 | locus YML120C, strain ndi1, hits give low values 0.959 | locus YML124C, strain tub3, hits give low values 0.983 | locus YMR058W, strain fet3, hits give low values 0.986 | locus YMR078C, strain ctf18, hits give low values 0.985 | locus YMR125W, strain sto1, hits give low values 0.993 | locus YMR129W, hits give low values 0.992 | locus YMR205C, strain PFK2, hits give low values 1.04 | locus YMR223W, strain ubp8, hits give low values 0.971 | locus YMR231W, strain pep5, hits give low values 0.948 | locus YMR263W, strain SAP30, hits give low values 1.02 | locus YMR307W, strain GAS1, hits give low values 0.922 | locus YNL067W, strain RPL9B, hits give low values 0.999 | locus YNL071W, strain lat1, hits give low values 0.987 | locus YNL153C, strain GIM3, hits give low values 1 | locus YNL183C, strain NPR1, hits give low values 0.962 | locus YNL209W, strain ssb2, hits give low values 1.01 | locus YNL233W, strain BNI4, hits give low values 0.992 | locus YNL248C, strain rpa49, hits give low values 0.98 | locus YNL250W, strain rad50, hits give low values 0.984 | locus YNL271C, strain bni1, hits give low values 0.995 | locus YNL298W, strain CLA4, hits give low values 1 | locus YNL307C, strain MCK1, hits give low values 0.991 | locus YNL322C, strain KRE1 (second series), hits give low values 0.962 | locus YNR049C, strain mso1, hits give low values 0.981 | locus YNR052C, strain pop2, hits give low values 0.983 | locus YOL006C, strain TOP1, hits give low values 1.03 | locus YOL012C, strain htz1 0.912 | locus YOL147C, strain pex11, hits give low values 0.989 | locus YOR001W, strain rrp6, hits give low values 0.95 | locus YOR061W, strain CKA2, hits give low values 1.01 | locus YOR069W, strain VPS5, hits give low values 1 | locus YOR070C, strain gyp1, hits give low values 0.984 | locus YOR080W, strain dia2, hits give low values 0.963 | locus YOR083W, strain WHI5, hits give low values 1.02 | locus YOR106W, strain vam3, hits give low values 0.989 | locus YOR136W, strain idh2, hits give low values 0.998 | locus YOR144C, strain elg1, hits give low values 0.993 | locus YOR184W, strain ser1, hits give low values 1.02 | locus YOR231W, strain MKK1, hits give low values 0.998 | locus YOR265W, strain rbl2, hits give low values 0.966 | locus YOR270C, strain vph1, hits give low values 0.951 | locus YOR290C, strain snf2, hits give low values 0.974 | locus YOR316C, strain cot1, hits give low values 0.981 | locus YPL051W, strain arl3, hits give low values 0.987 | locus YPL078C, strain atp4, hits give low values 1.01 | locus YPL106C, strain sse1, hits give low values 1.02 | locus YPL240C, strain hsp82, hits give low values 0.967 | locus YPL241C, strain CIN2, hits give low values 1.01 | locus YPL256C, strain CLN2, hits give low values 0.967 | locus YPR119W, strain clb2, hits give low values 0.981 | locus YPR141C, strain kar3, hits give low values 0.987 | locus YPR163C, strain tif3, hits give low values 0.994 | locus YPR167C, strain met16, hits give low values 0.983 | strain wtn01, hits give low values 1.02
